Structures are written as SMILES. The whole screen tested about 300,000 compounds, of which about 2,500 (0.83%) were called active. No stated cut-off is given here; in the data, active means inhibition above about 60%; inconclusive means no clear call, values can overlap the other calls; inactive means below that. Many of the other results were omitted from the sample, so actives are more common in it than they were.

The experiment in a line: MLPCN primary screen, SNCA 5' untranslated region (AID 1813).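 Further: H4 neuroglioblastoma cells stably carrying SNCA 5'UTR luciferase fusion; 0% = DMSO wells and 100% = positive control.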 As to conditions: alpha-synuclein 5'UTR reporter, inhibitor activity; stronger effect = higher value; tested at 7.5 µM.
On to `Cc1oc2nc(SCC(=O)Nc3ccc(S(N)(=O)=O)cc3)nc(NC(=O)c3ccccc3)c2c1C`, for which the inhibition was -1.45% (inactive).

For `Cc1ccc(S(=O)(=O)N2CCCCC2)cc1C(=O)N(C)CC(=O)Nc1cccc(F)c1`, the inhibition was 11% (inactive).

Consider `O=C1CCCC2=C1C(c1cccs1)n1nc(SCc3ccccc3)nc1N2` (stereo not given), for which the inhibition was 37.2% (inactive).

With `CCN1CCN(C(c2cccnc2)c2cc(Cl)c3cccnc3c2O)CC1` (stereo not given), the inhibition was -29.1% (inactive).

Consider `Cc1cccc(NC(=O)c2nc(S(=O)(=O)Cc3ccccc3)ncc2Cl)c1`, for which the inhibition was 84.8% (active).

Regarding `C=CCn1c(C)cc(C2=NNC(=NCC)SC2)c1C`, the inhibition is 105% (active).

Turning to `CCOc1ccc(C2C(C(=O)NC)=C(C)Nc3nc4ccccc4n32)cc1OC` (stereo not given), the inhibition is 10.1% (inactive).

As for `COc1cc2c(cc1OC)C(C)N(S(=O)(=O)c1cnc(Cl)c(Cl)c1)CC2` (stereo not given), the inhibition was 36.4% (inactive).

In the case of `COc1cccc(/C=C2\C=C(c3ccc(C)cc3)OC2=O)c1OC(C)=O`, the inhibition was -65.8% (inactive).

As for `CN1C(=O)/C(=C/c2ccc(C(=O)NC3CCCC3)cc2)Oc2ccccc21`, the inhibition is -48% (inactive).

On to `CCOCCCN(C)C1CCN(C(=O)c2oc3ccccc3c2NC(=O)COc2cccc(C)c2)CC1`, for which the inhibition is 45.5% (inactive).

As for `CC(C)(C)c1ccc(Oc2ccc(N)cc2)cc1`, the inhibition is 112% (active).

On to `CC[C@H]1CN2CCc3cc(OC)c(OC)cc3[C@@H]2C[C@@H]1C[C@H]1NCCc2cc(OC)c(OC)cc21`, for which the inhibition is 109% (active).

As for `CCN(CC)S(=O)(=O)c1ccc(N2CCCC2)c(NS(=O)(=O)c2cccs2)c1`, the inhibition is -11.1% (inactive).

For `CCNC(=S)N1CCC(c2nc3cc(C)c(C)cc3[nH]2)CC1`, the inhibition is -15.5% (inactive).

In the case of `COc1cccc(/C=C/c2ccc3ccccc3n2)c1OC(C)=O`, the inhibition is 83.1% (active).

As to `O=[N+]([O-])/C=C/c1ccc2c(ccn2Cc2ccccc2)c1`, the inhibition is 84.5% (active).

`CCOC(=O)N1CCN(C(=O)c2ccccc2SCC(=O)NCC2CCCCC2)CC1`: the inhibition was -17.7% (inactive).

Turning to `O=C(CN1C(=O)C2C3C=CC(C3)C2C1=O)NCCc1ccccc1Cl` (stereo not given), the inhibition was -1.36% (inactive).

Regarding `O=C(O)c1cc2c(cc1NC(=O)c1c(F)cccc1Cl)OCCCO2`, the inhibition was 23.8% (inactive).

For the compound `CNc1ccc(SC#N)cc1`, the inhibition is 1.02% (inactive).

For `Cc1cc(Nc2ccc(Cl)cc2)nc(N2CCOCC2)n1`, the inhibition was -19% (inactive).

On to `N#CC(C(=O)c1ccc(S(=O)(=O)N2CCCCCC2)cc1)c1nc2ccccc2[nH]1` (stereo not given), for which the inhibition was -4.96% (inactive).

As for `CCOc1ccc2nc(NC(=O)c3cc([N+](=O)[O-])ccc3N3CCOCC3)sc2c1`, the inhibition is 1.05% (inactive).

For `COC(=O)c1ccc(NS(=O)(=O)c2cc3c4c(c2)C(C)C(=O)N4CCC3)cc1` (stereo not given), the inhibition was 8.87% (inactive).

In the case of `CN(C)CCCN(C(=O)c1ccc(S(=O)(=O)N2CCCCCC2)cc1)c1nc2cc3c(cc2s1)OCCO3`, the inhibition is -27.7% (inactive).

In the case of `CC(CNS(=O)(=O)c1ccc(Br)cc1)CN(C)C` (stereo not given), the inhibition is 22% (inactive).

Turning to `COc1ccc(CNC(=O)CSc2n[nH]c(N)n2)cc1OC`, the inhibition is 4.62% (inactive).

Consider `Cc1cc(OCc2ccc(C(=O)Nc3ccc(C(=O)O)cc3)o2)ccc1Cl`, for which the inhibition is 32.2% (inactive).

Regarding `CN(c1ccc2nc3ccccc3c(=O)n2n1)C1CCCCC1`, the inhibition is 119% (active).

In the case of `CC(C)C(=O)N1CCN(c2nc(-c3ccccc3)c3c(c2C#N)CC(C)(C)OC3)CC1`, the inhibition is -10.5% (inactive).

`NC(=O)C1CCN(Cc2nc3c(Br)cc(Br)cc3c(=O)[nH]2)CC1`: the inhibition was 31.8% (inactive).

Turning to `COc1ccc(NC(=O)/C(Cl)=C(/Cl)S(=O)Cc2ccc(C)cc2)cn1` (stereo not given), the inhibition was 106% (active).

As for `CCn1c(CNC(=O)c2cc(OC)c(OC)c(OC)c2)cc2cc(C)ccc21`, the inhibition was -1.14% (inactive).

`COc1cccc2c(N/N=C/c3ccco3)cc(C)nc12`: the inhibition is -38.3% (inactive).

Regarding `O=[n+]1c2c(n([O-])c3cc(Br)ccc31)CCC2`, the inhibition is 10.3% (inactive).

On to `COc1ccc2[nH]c3nc(SCC(=O)NC4CC4)nnc3c2c1`, for which the inhibition was -39.5% (inactive).

In the case of `CC(=O)Nc1ccc(S(=O)(=O)NC2Cc3ccccc3C2)cc1`, the inhibition was -6.02% (inactive).

On to `Nc1cc(N2CCCCCC2)c2nonc2c1[N+](=O)[O-]`, for which the inhibition is 11% (inactive).

With `CC(C)n1cnc2c(Nc3cccc(Cl)c3)nc(N(CCO)CCCO)nc21`, the inhibition is 64.7% (active).

Regarding `Oc1ccc(/C=N/Nc2ccc(C(F)(F)F)cn2)cc1O`, the inhibition is -195% (inactive).

Regarding `CC(Oc1ccccc1)C(=O)NN1Cc2ccccc2C1=N` (stereo not given), the inhibition was -12.4% (inactive).

With `C=CCOc1ccc(/C=C2\SC(=S)N(CCC(=O)O)C2=O)cc1`, the inhibition is 80% (active).

Take `Cc1ccc(C(=O)NCCNC(=O)c2cnccn2)cc1`: the inhibition was -3.06% (inactive).

Take `COc1ccc(CC(=O)NC(C)CCc2ccccc2)cc1` (stereo not given): the inhibition is 1.27% (inactive).

Turning to `CCOc1cc2[nH]c(=S)n(Cc3ccc(C(=O)N4CCN(C)CC4)cc3)c(=O)c2cc1OCC`, the inhibition was 86.1% (active).

Regarding `CCCNC(=O)N1CCN(C(=O)NCCC)CC1`, the inhibition was 8.45% (inactive).

For `CCCc1cc(=O)[nH]c(SCC(=O)c2cc(C)n(CCC)c2C)n1`, the inhibition is 23.4% (inactive).

On to `CN1c2ccc(C=O)c3c(C=O)ccc(c23)N(C)C1(C)C`, for which the inhibition was 67% (active).

Consider `Cc1ccc(-c2cn3cc([N+](=O)[O-])ccc3n2)cc1`, for which the inhibition was 22.1% (inactive).

For `Cc1ccc(C)c(NC(=O)COC(=O)Cn2c(C)csc2=O)c1`, the inhibition was 3.94% (inactive).

Regarding `O=C(c1ccc(Cl)cc1)N1N=C(c2ccccn2)CC1(O)C(F)(F)F` (stereo not given), the inhibition is 68.6% (active).

In the case of `O=c1c([N+](=O)[O-])cc(C(F)(F)F)cn1Cc1cccc(Cl)c1`, the inhibition is 17.2% (inactive).

Regarding `O=C(O)C1CCCCC1C(=O)N1CCN(S(=O)(=O)c2ccc(F)cc2)CC1` (stereo not given), the inhibition is -5.32% (inactive).

For the compound `CCCOc1ccc(C(=O)C(CCC(CNCC)C(=O)c2ccc(OCCC)cc2)CNCC)cc1` (stereo not given), the inhibition is 107% (active).

For the compound `CCN(CC)c1ccc(/C=N/NC(=O)CNC(=O)c2cccnc2)cc1`, the inhibition was 5.51% (inactive).

As for `COc1cc(SC)ccc1C(=O)Nc1cc(C)ccn1`, the inhibition is -8.42% (inactive).

In the case of `O=C(CN1C(=O)c2ccccc2S1(=O)=O)N1CCc2ccccc21`, the inhibition is 93.5% (active).

For the compound `COc1ccccc1N1CCN(C(=O)c2cc(=O)c3cc(C)cc(C)c3o2)CC1`, the inhibition was 78.3% (active).

On to `COC(=O)c1cc(=O)n(-c2c(Cl)cc(C(F)(F)F)cc2Cl)[nH]1`, for which the inhibition was 29.3% (inactive).

For `C/C(=N\NC(=O)Cc1ccc(F)cc1)c1ccc(F)cc1`, the inhibition is 20.6% (inactive).

Take `CC1(C(=O)N/N=C/c2cc3c(cc2Br)OCO3)CC1(Br)Br` (stereo not given): the inhibition was 4.98% (inactive).

Consider `COc1ccc2c3c1O[C@H]1C[C@@H](O)C=C[C@@]31CCN(C)C2`, for which the inhibition is 62% (active).

As to `Cc1ccc(C)c(S(=O)(=O)Nc2cc(C)on2)c1`, the inhibition is -13.8% (inactive).

Take `O=C(CNC(=O)Cc1ccccc1)NCC(=O)OCC(=O)c1ccccc1Cl`: the inhibition was -27.1% (inactive).

Regarding `CCOC(=O)c1ccccc1C(=O)N1CCOCCOCCOCC1`, the inhibition was 7.43% (inactive).

`COCC(=O)N=Nc1c(O)[nH]c2ccccc12`: the inhibition is 3.62% (inactive).

In the case of `CCC(C)Cn1c(O)cc2nn(-c3nc4ccccc4s3)c(=O)c-2c1C` (stereo not given), the inhibition was 97.8% (active).

`CN(C)c1ccc(C(CNC(=O)c2ccc(F)cc2)c2c[nH]c3ccccc23)cc1` (stereo not given): the inhibition is 4.86% (inactive).

On to `N#C/C(=C\c1cccnc1)C(=O)Nc1ccc(SC(F)F)cc1`, for which the inhibition is 1.4% (inactive).

For `Cc1noc(C)c1/C=N/Nc1ccc2ccccc2n1`, the inhibition is -146% (inactive).

Take `COc1ccc(/C=C/c2noc(-c3ccccc3OC(C)=O)n2)cc1`: the inhibition was -34.8% (inactive).

Regarding `C=CCn1c(CCNC(=O)c2ccccc2F)nnc1SCC(=O)Nc1ccc(OC)cc1`, the inhibition is -21.5% (inactive).

`O=C(CCCO)N/N=C/c1cc(Br)ccc1O`: the inhibition was -18.4% (inactive).

For the compound `CCOc1cc(N2CCOCC2)c(OCC)cc1NC(=O)c1cc(C)nc2ccccc12`, the inhibition is 7.38% (inactive).

With `CC(C)[C@H](NC(=O)N1CCn2c1nc1ccccc12)C(=O)NC1CC1`, the inhibition is -11.1% (inactive).

On to `CCn1c(=O)c(C(=O)NCc2ccc3c(c2)OCO3)c(O)c2ccccc21`, for which the inhibition is 11.8% (inactive).

Consider `CCCCCn1c(=O)c(C(=O)OCC)c(Cl)c2ccccc21`, for which the inhibition was 92.6% (active).

With `CN(CC(=O)NCc1cccnc1)S(=O)(=O)c1cc(Cl)ccc1Cl`, the inhibition is 5.11% (inactive).

For `Nc1nonc1-c1nc2ccccc2n1Cc1ccc(F)cc1`, the inhibition is 49% (inactive).

With `C/C(=N\NC(=O)CC(C)C)c1c(C(F)(F)F)[nH]n(-c2nc3ccccc3s2)c1=O`, the inhibition was -51.5% (inactive).

Regarding `CCOc1ccc(NC(=O)c2ccc(NC(=O)COC(=O)c3ccc(NC(=O)CC#N)cc3)cc2)cc1`, the inhibition was -88.1% (inactive).

`COc1ccc(CN2[C@@H](CC(=O)O)c3cc(F)ccc3S2(=O)=O)cc1`: the inhibition was -3.17% (inactive).

`CCOC(=O)c1ccc(NC(=O)c2c(N)n(C)c(=O)[nH]c2=O)cc1`: the inhibition was -15.4% (inactive).

For `COc1cccc(Oc2ccc(N)cc2)c1`, the inhibition was 5.65% (inactive).

Regarding `CCN(CC)CCN(C(=O)c1ccc(S(=O)(=O)N2CCOCC2)cc1)c1nc2cc3c(cc2s1)OCCO3`, the inhibition was -15.5% (inactive).

Take `CN1C(=O)[C@H]2[C@@H](C3CC3)N3C(=O)CN(Cc4ccccc4)C(=O)[C@@]3(C)[C@H]2C1=O`: the inhibition is -12.7% (inactive).

`C=CCc1cccc2cc(C(=O)Nc3ccc(NC(C)=O)cc3)c(=O)oc12`: the inhibition was -30.5% (inactive).

For the compound `CCn1nc(C)c(NC(=O)/C=C/c2ccc(OC)c(COc3ccc(Br)cc3)c2)c1C`, the inhibition was 61.8% (active).

With `O=C(NN1C(=O)C2C(C1=O)C1C=CC2C12CC2)c1ccccc1Cl` (stereo not given), the inhibition was 12.2% (inactive).

As for `CCOc1ccc2c(c1)c(=O)c(S(=O)(=O)c1ccc(C)cc1)cn2CC`, the inhibition is 13% (inactive).

Turning to `Cc1cccnc1NC(=O)c1cccc(S(=O)(=O)N2CCN(c3ccc(F)cc3)CC2)c1`, the inhibition was 26.9% (inactive).

Take `Cc1ccc2nc(-c3ccc(SCC(=O)Nc4cc(C)on4)nc3)[nH]c2c1`: the inhibition was -160% (inactive).

In the case of `C[C@H](NC(=O)c1nc[nH]c1C(=O)NCC(=O)OC(C)(C)C)c1ccccc1`, the inhibition was 24.4% (inactive).

Regarding `CSc1ncc(Sc2ccccc2)c(C(=O)O)n1`, the inhibition was 9.17% (inactive).

Values taken from PubChem BioAssay AID1813 (Broad Institute, 2009).
